From PubChem BioAssay (EPA / NIEHS) come the findings set out here.

Structures are written as SMILES. Records with an inconclusive call do not appear. Activity calls are given as the source filed them. The calls were made as follows: active = hit-call score of the fitted dose curve at least 0.9, where 1 is the maximum; inconclusive = response in the unintended direction; inactive = score below 0.9.

Cytochrome P450 2C19 (Homo sapiens), sequence (P33261 whole entry, looked up): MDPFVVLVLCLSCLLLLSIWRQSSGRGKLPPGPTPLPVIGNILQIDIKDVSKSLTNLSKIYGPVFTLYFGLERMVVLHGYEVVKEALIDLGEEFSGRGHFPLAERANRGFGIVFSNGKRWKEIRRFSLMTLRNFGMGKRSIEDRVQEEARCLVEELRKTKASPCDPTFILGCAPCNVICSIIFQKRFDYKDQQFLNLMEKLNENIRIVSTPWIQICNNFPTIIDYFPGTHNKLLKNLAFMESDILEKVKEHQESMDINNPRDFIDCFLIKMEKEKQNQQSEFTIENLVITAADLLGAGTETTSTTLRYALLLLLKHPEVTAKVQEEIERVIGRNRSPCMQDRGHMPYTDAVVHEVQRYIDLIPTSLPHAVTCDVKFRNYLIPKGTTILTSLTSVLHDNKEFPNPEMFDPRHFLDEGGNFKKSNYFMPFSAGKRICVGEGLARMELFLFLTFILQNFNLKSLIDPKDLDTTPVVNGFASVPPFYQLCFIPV

Read-out in the test: Cytochrome P450 2C19 (Homo sapiens) (UniProt P33261)
The experiment in a line: CLD_CYP2C19_24hr: CellzDirect (CLD) Gene Expression Assay for xenobiotic metabolism (CYP2C19) at 24 hours (AID 2283687).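 Also: activity means mRNA induction above DMSO vehicle baseline.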 How it is done:
CLD_24hr is a cell-based, multiplexed-readout assay that uses hepatocyte, a human liver primary cell, with measurements taken at 24 hours after chemical dosing in a 96-well plate.CLD_CYP2C19_24hr is one of 16 assay component(s) measured or calculated from the CLD_24hr assay. It is designed to make measurements of mRNA induction, a form of inducible reporter, as detected with chemiluminescence signals by Quantitative Nuclease Protection Assay (qNPA) technology.Data from the assay component CLD_CYP2C19_24hr was analyzed at the endpoint, CLD_CYP2C19_24hr, in the positive analysis fitting direction relative to DMSO as the negative control and baseline of activity. Using a type of inducible reporter, gain-of-signal activity can be used to understand changes in the reporter gene as they relate to the gene CYP2C19. Furthermore, this assay endpoint can be referred to as a primary readout. To generalize the intended target to other relatable targets, this assay endpoint is annotated to the cyp intended target family, where subfamily is xenobiotic metabolism.
Human hepatocyte cultures were treated daily for two consecutive days with fresh dosing solutions containing appropriate concentrations of the 320 ToxCast chemicals (chemical identities were blinded to CellzDirect and other ToxCast collaborators), vehicle control (0.2% DMSO), and positive control inducers as summarized in Table 1. Due to the large number of treatment groups and chemicals examined, the ToxCast chemicals were divided into two groups (spanning two independent cultures of hepatocytes from separate donor preparations (Hu778: ToxCast plates 1 and 2; Hu776: ToxCast plates 3 and 4). Each preparation of human hepatocyte cultures was treated with respective vehicle control, medium only control, set of six positive controls/reference chemicals for the five hepatic receptor pathways, and a subset of eight of the ToxCast chemicals (indoxacarb, pyrithiobac-sodium, norflurazon, cyhalofop-butyl, methomyl, thiram, acetochlor, and propiconazole). These replicate data, coupled with internal replicates designed within the blinded ToxCast chemical library, provided additional data to evaluate interindividual differences between hepatocyte preparations and their potential impact on chemical profiles.Cell morphology and integrity were evaluated using phase-contrast microscopy as an indicator of hepatocyte cell health (Tyson & Green, 1987). Cultures for each treatment group (i.e., media, vehicle [0.2% DMSO], positive control inducers [multiple concentrations], and the ToxCast chemicals [multiple concentrations]) were observed and cell morphology was assessed relative to vehicle control cultures at each harvest time point (0, 6, 24, or 48 h). […] Images were evaluated at the conclusion of the study to assess changes in cell integrity and account for the effects of chemical exposure on uncharacteristic changes in concentration-dependent gene expression profiles. The results from these determinations of apparent cytotoxicity were annotated (yes/no) alongside the corresponding qNPA data for reference.At the conclusion of each treatment period, hepatocyte cultures (96-well) were washed with 1 volume of HBSS, lysed by addition of 25 ul ArrayPlate lysis buffer (HTG, Tucson, AZ), and 70 ul/well of Denaturation Oil, denatured by incubation at 95C for 10 min, and frozen at approximately -70C until analysis by nuclease protection assay (qNPA) (Roberts et al., 2007). For qNPA analysis, cell lysates were thawed at 50C for approximately 30 min, qNPA probes were added, and samples were incubated at 95C for 10 min to begin the detection process by denaturing the target RNA, dissociating the duplexes and secondary structure hybridization. At the conclusion of the hybridization period, S1 nuclease reagent was added to each sample to digest all nonprotected nucleotides at 50C for 60-90 min. […]
On to `CN1COCN(Cc2cnc(Cl)s2)C1=N[N+](=O)[O-]`, for which the molecule was classed as inactive.

Consider `CCOC(=O)CC(SP(=O)(OC)OC)C(=O)OCC` (stereo not given), for which the molecule was classed as inactive.

Take `CCOP(=O)(NC(C)C)Oc1ccc(SC)c(C)c1` (stereo not given): the outcome was inactive.

`CCc1cnc(C2=NC(C)(C(C)C)C(=O)N2)c(C(=O)O)c1` (stereo not given): the result was inactive.

Turning to `O=C(O)c1cc(Oc2ccc(C(F)(F)F)cc2Cl)ccc1[N+](=O)[O-]`, the molecule was called inactive.

On to `COc1cc(OC)nc(Sc2cccc(Cl)c2C(=O)O)n1`, for which the molecule was classed as inactive.

On to `CN(C)C(=O)Nc1cccc(C(F)(F)F)c1`, for which the outcome was inactive.

Take `CCCCSP(=O)(SCCCC)SCCCC`: the molecule was called inactive.

For `CCCCOC(=O)[C@@H](C)Oc1ccc(Oc2ccc(C#N)cc2F)cc1`, the result was inactive.

`Cc1nn(-c2cc(NS(C)(=O)=O)c(Cl)cc2Cl)c(=O)n1C(F)F`: the outcome was inactive.

On to `CCC(CC)Nc1c([N+](=O)[O-])cc(C)c(C)c1[N+](=O)[O-]`, for which the result was inactive.

Take `CC(C)N(C(=O)SCC(Cl)=C(Cl)Cl)C(C)C`: the outcome was inactive.

On to `CCCSP(=O)(OCC)SCCC`, for which the molecule was classed as inactive.

As for `COc1cccc(C(=O)NN(C(=O)c2cc(C)cc(C)c2)C(C)(C)C)c1C`, the molecule was called inactive.

For the molecule `CCCCOC(=O)c1ccccc1C(=O)O`, the molecule was called inactive.

Consider `CON=C(C(=O)OC)c1ccccc1CON=C(C)c1cccc(C(F)(F)F)c1`, for which the outcome was inactive.

For the molecule `CCOP(=O)(SC(C)CC)N1CCSC1=O` (stereo not given), the outcome was inactive.

Turning to `CCOP(=S)(Oc1cnc(C(C)(C)C)nc1)OC(C)C` (stereo not given), the outcome was inactive.

`S=C1NCCN1`: the call was inactive.

For the molecule `CCOP(=S)(OCC)SCCSCC`, the molecule was called inactive.

Take `CSc1nc(NC(C)C)nc(NC(C)C)n1`: the outcome was inactive.

Take `CC1=NNC(=O)N(/N=C/c2cccnc2)C1`: the result was inactive.

Consider `CCCSP(=O)(OCC)Oc1ccc(Br)cc1Cl` (stereo not given), for which the molecule was classed as inactive.

In the case of `CSc1nnc(C(C)(C)C)c(=O)n1N`, the molecule was called inactive.

In the case of `CC(C)=CC1C(C(=O)OCN2C(=O)C3=C(CCCC3)C2=O)C1(C)C` (stereo not given), the molecule was classed as inactive.

In the case of `CN(C)NC(=O)CCC(=O)O`, the result was inactive.

`CCOP(=S)(OCC)Oc1cc(C)nc(C(C)C)n1`: the outcome was inactive.

As to `CC[C@H](C)[C@H]1O[C@]2(C=C[C@@H]1C)C[C@@H]1C[C@@H](C/C=C(\C)[C@@H](O[C@H]3C[C@H](OC)[C@@H](O[C@H]4C[C@H](OC)[C@@H](NC)[C@H](C)O4)[C@H](C)O3)[C@@H](C)/C=C/C=C3\CO[C@@H]4[C@H](O)C(C)=C[C@@H](C(=O)O1)[C@]34O)O2`, the call was inactive.

Regarding `COP(=O)(OC)OC(Br)C(Cl)(Cl)Br` (stereo not given), the molecule was called inactive.

As to `CC(C1CC1)C(O)(Cn1cncn1)c1ccc(Cl)cc1` (stereo not given), the molecule was called inactive.

Consider `CCOC(=O)COc1cc(-c2nn(C)c(OC(F)F)c2Cl)c(F)cc1Cl`, for which the molecule was classed as inactive.

Regarding `CC1(C(=O)Nc2ccc(O)c(Cl)c2Cl)CCCCC1`, the call was inactive.

Take `O=c1ccc(=O)[nH][nH]1`: the outcome was inactive.

As to `CCOP(=S)(OCC)Oc1ccc2c(C)c(Cl)c(=O)oc2c1`, the outcome was inactive.

With `Cc1ccn2nc(S(=O)(=O)Nc3c(F)cccc3F)nc2n1`, the outcome was inactive.

In the case of `C=C(C)[C@H]1Cc2c(ccc3c2O[C@@H]2COc4cc(OC)c(OC)cc4[C@@H]2C3=O)O1`, the molecule was classed as inactive.

As for `COP(=O)(OC)SCn1c(=O)oc2cc(Cl)cnc21`, the molecule was called inactive.

Turning to `COc1ccc(C(=CC(=O)N2CCOCC2)c2ccc(Cl)cc2)cc1OC`, the molecule was classed as inactive.

Regarding `CNC(=O)ON=C(C)SC`, the molecule was called inactive.

On to `CCc1cccc(C)c1N(C(=O)CCl)C(C)COC` (stereo not given), for which the call was inactive.
